Here are results for 29 compounds from PubChem BioAssay (Tox21).

Molecules are shown by their SMILES. Values joined by “and” are separate entries in the source; they are usually repeats but may differ in a detail not shown here. Identical values can stand only once. Results filed as inconclusive are left out. The source holds several records for some structures; these can differ, active in one and inactive in another. Active and inactive are the calls of the source. Unless noted, calls follow the shape of the full dose curve.

Experiment [1] in a line: qHTS assay to identify small molecule antagonists of the sonic hedgehog signaling (Shh) pathway (AID 1259369). Also: nearly all actives have a fitted effect of over 45% in size. Also: potency is read from the fitted curve at half-maximal effect. The essentials: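 Stable Gli1-Luc reporter NIH/3T3 clone; quantitative HTS in stimulated mode with conditioned medium. Luminescence measured after 24hr compound treatment at 37 C.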
Experiment [2] has as its target Estrogen receptor beta (Homo sapiens) (UniProt Q92731). As to the kind of experiment: qHTS assay to identify small molecule antagonists of the estrogen receptor beta (ER-beta) signaling pathway (AID 1259378; active = well fitted inhibition curve with a large enough effect in the signal ratio in the repeat runs, not every such curve was filed as active; the % refers to the signal ratio; also: potency is read from the fitted curve at half-maximal effect). The essentials: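 Antagonist mode: compounds added to beta-lactamase reporter HEK293T ER-beta-UAS cells stimulated with E2 (1nM final), 16 hr at 37C. LiveBLAzer B/G FRET substrate, 2 hours room temperature, fluorescence read-out.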

Experiment [3] in a line: qHTS assay to identify small molecule agonists of the androgen receptor (AR) signaling pathway in the presence of an antagonist - cell viability counter screen (AID 1259379; active = well fitted curve in the direction sought with a large enough effect in the repeat runs; an effect the other way counts as inactive or inconclusive; also: nearly all actives have a fitted effect of over 25% in size; also: potency is read from the fitted curve at half-maximal effect). The procedure, abridged:
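Nilutamide-containing (3.0uM final) MDA-kb2 cultures, 3,000 cells/well, were treated with compounds across 15 concentrations. After 16 hr at 37C with no CO2, cell viability was determined by CellTiter-Fluor fluorescence in the luciferase assay wells.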

Experiment [4] can be described thus: qHTS assay to identify small molecule antagonists of the estrogen receptor beta (ER-beta) signaling pathway - cell viability counter screen (AID 1259382; active = well fitted curve in the direction sought with a large enough effect in the repeat runs; an effect the other way counts as inactive or inconclusive; also: nearly all actives have a fitted effect of over 55% in size; also: potency is read from the fitted curve at half-maximal effect). The essentials: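 Viability is scored by CellTiter-Glo luminescence (30 min, room temperature) in ER-beta-UAS-bla HEK293T wells already read for reporter fluorescence. Compound exposure lasts 16 hr at 37C alongside 1nM 17-beta-estradiol in charcoal-stripped serum medium.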

Experiment [5] has as its target Estrogen receptor beta (Homo sapiens) (UniProt Q92731). Kind of experiment: qHTS assay to identify small molecule agonists of the estrogen receptor beta (ER-beta) signaling pathway (AID 1259377; active = well fitted activation curve with a large enough effect in the signal ratio in the repeat runs, not every such curve was filed as active; the % refers to the signal ratio; also: potency is read from the fitted curve at half-maximal effect). The procedure, abridged: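 Agonist mode cell assay in GripTite HEK293T cells expressing an ER-beta fusion that drives beta-lactamase from an Upstream Activator Sequence; 16 hr compound exposure at 37C, then 2 h LiveBLAzer B/G FRET substrate at room temperature, fluorescence read-out.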

Experiment [6] in a line: qHTS assay to identify small molecule agonists of the estrogen receptor beta (ER-beta) signaling pathway - cell viability counter screen (AID 1259380; active = well fitted curve in the direction sought with a large enough effect in the repeat runs; an effect the other way counts as inactive or inconclusive; also: nearly all actives have a fitted effect of over 30% in size; also: potency is read from the fitted curve at half-maximal effect). The essentials:
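Steps: plate ER-beta-UAS-bla HEK293T cells, rest 6 hr; add compounds in DMSO; incubate 16 hr at 37C, 5% CO2; add FRET substrate 2 hr; add CellTiter-Glo, wait 30 min at room temperature; read luminescence.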

The target of experiment [7] is Androgen receptor (Homo sapiens) (UniProt P10275). Kind of experiment: qHTS assay to identify small molecule agonists of the androgen receptor (AR) signaling pathway in the presence of an antagonist (AID 1259381). Also: nearly all actives have a fitted effect of over 15% in size. Also: potency is read from the fitted curve at half-maximal effect. The procedure, abridged: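 Reporter-gene luminescence from MDA-kb2 cells exposed 16hr at 37C (0% CO2) to 15-point compound titrations with 3.0uM final nilutamide as AR antagonist.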

Experiment [8] concerns the target Estrogen receptor (Homo sapiens) (UniProt P03372). Kind of experiment: qHTS assay to identify small molecule agonists of the estrogen receptor alpha (ER-alpha) signaling pathway in the presence of an antagonist (AID 1259383). Also: top concentration of the series differs between compounds; nearly all actives have a fitted effect of over 15% in size. The essentials:
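Readout was ERE-driven luciferase luminescence in VM7Luc4E2 cells, which express full-length ER-alpha endogenously. Compounds were tested at 15 concentrations for 22hr alongside 10.0nM ICI-182,780 (final concentration).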

The nature of experiment [9]: qHTS assay to identify small molecule agonists or antagonists of the thyroid stimulating hormone receptor (TSHR) signaling pathway - wild type cell line counter screen (AID 1259384). The procedure, abridged: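 Counter screen in untransfected Hek293: compounds (15-point titration, triplicate) plus phosphodiesterase inhibitor Ro20-1724 added after 18 h plating; 30 min RT. Intracellular cAMP via competitive d2/cryptate immunoassay, 1 h incubation.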

Experiment [10] deals with Thyrotropin receptor (Homo sapiens) (UniProt P16473). Kind of experiment: qHTS assay to identify small molecule antagonists of the thyroid stimulating hormone receptor (TSHR) signaling pathway (AID 1259385). Also: nearly all actives have a fitted effect of over 20% in size. The procedure, abridged:
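Antagonist mode: compound-treated TSHR-expressing HEK293 cells were stimulated with 1.5 ng/mL TSH (final) in presence of Ro20-1724 for 30 min at RT. HTRF cAMP detection after 1 h; each compound tested at 15 concentrations, triplicate.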
% is scaled to controls: 0 for no effect and ±100 for the full control effect.

Androgen receptor (Homo sapiens), sequence (P10275 whole entry, looked up): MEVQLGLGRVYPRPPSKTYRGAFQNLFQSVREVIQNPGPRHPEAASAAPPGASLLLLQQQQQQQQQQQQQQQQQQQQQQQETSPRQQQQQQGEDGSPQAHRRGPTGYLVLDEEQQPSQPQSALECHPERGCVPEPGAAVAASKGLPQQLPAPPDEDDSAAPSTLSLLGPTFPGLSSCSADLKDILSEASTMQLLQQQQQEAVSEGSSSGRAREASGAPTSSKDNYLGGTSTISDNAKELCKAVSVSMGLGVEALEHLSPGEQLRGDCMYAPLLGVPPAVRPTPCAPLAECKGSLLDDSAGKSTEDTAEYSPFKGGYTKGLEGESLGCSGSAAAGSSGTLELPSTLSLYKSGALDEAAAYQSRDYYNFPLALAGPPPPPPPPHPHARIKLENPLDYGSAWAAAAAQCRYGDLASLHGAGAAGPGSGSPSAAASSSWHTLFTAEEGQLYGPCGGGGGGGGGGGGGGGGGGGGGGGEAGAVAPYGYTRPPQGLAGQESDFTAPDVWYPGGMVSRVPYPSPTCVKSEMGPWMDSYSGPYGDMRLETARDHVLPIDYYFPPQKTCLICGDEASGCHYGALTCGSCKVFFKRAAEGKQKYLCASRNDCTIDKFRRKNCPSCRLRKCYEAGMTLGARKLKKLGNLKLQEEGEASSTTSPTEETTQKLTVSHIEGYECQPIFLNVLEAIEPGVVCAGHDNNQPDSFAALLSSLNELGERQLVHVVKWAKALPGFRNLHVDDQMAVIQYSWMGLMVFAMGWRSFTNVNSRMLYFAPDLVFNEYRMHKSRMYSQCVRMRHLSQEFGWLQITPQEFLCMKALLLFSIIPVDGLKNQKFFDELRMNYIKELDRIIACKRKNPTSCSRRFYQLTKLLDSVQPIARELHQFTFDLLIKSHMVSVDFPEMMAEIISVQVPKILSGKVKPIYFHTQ
Estrogen receptor beta (Homo sapiens), sequence (Q92731 whole entry, looked up, the tested form may be a part): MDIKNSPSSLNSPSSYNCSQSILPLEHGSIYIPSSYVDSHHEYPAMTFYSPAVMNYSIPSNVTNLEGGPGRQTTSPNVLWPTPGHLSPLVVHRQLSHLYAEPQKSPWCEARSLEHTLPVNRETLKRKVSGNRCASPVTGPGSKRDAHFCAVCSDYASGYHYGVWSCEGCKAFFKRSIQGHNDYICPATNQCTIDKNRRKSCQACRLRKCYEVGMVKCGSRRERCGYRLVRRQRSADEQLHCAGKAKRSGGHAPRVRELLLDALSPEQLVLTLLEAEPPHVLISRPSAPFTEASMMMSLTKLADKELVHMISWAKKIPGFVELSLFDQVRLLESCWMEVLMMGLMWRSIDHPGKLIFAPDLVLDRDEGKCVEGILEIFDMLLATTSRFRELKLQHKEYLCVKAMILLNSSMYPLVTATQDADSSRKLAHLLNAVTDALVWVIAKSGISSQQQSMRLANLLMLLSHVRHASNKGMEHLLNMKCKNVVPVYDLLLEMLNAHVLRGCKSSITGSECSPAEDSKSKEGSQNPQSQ
Thyrotropin receptor (Homo sapiens), sequence (P16473 whole entry, looked up): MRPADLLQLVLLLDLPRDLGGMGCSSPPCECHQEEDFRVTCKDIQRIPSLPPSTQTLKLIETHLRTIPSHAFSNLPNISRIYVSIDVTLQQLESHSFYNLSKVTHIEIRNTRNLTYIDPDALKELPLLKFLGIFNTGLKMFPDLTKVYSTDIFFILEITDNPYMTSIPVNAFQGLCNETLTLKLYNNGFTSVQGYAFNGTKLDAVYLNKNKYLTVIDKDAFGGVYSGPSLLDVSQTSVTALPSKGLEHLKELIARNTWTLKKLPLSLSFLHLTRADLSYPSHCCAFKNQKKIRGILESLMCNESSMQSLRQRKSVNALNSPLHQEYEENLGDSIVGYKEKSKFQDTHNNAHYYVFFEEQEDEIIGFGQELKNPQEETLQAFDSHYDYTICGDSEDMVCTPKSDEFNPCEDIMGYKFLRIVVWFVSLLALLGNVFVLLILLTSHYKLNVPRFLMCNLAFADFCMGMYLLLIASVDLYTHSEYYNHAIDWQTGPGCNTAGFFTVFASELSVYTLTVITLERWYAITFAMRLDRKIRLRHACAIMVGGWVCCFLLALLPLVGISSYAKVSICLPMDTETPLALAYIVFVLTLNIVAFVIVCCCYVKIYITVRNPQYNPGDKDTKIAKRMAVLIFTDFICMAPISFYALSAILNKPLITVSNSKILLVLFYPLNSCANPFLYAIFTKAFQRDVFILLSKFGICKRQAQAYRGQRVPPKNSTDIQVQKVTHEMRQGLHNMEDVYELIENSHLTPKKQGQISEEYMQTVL
Estrogen receptor (Homo sapiens), sequence (P03372 whole entry, looked up): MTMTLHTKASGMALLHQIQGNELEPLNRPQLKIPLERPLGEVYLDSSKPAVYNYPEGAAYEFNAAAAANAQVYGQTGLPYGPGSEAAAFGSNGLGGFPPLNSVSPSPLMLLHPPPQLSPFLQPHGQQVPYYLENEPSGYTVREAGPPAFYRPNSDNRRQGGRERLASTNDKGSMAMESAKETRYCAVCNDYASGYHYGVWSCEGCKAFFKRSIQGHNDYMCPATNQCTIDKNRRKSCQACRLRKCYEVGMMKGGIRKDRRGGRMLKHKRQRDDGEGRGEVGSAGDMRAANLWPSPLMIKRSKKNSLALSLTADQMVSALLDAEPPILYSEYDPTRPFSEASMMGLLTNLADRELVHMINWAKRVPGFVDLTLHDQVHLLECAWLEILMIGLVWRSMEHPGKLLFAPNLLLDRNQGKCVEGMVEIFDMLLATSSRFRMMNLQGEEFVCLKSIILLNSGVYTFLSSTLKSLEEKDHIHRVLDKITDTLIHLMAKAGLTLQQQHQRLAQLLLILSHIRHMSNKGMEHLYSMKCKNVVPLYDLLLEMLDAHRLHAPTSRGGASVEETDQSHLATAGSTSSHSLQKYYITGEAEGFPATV

Take `CSC1=N[C@@](C)(c2ccccc2)C(=O)N1Nc1ccccc1`: the Potency is 2.43 µM (active) in [1], 27.3 µM (active) in experiment [2] and 30.6 µM (active) in experiment [3]. Moreover, the Potency result in experiment [4] is “inactive”.

In the case of `CCC[CH2][Sn]([CH2]CCC)([CH2]CCC)[O][Sn]([CH2]CCC)([CH2]CCC)[CH2]CCC`, the figures for the Potency in [1], in experiment [6] and in [4] were 0.212 µM (active), 1.06 µM (active) and 1.19 µM (active), respectively. Further, the activation in experiment [5] is -9.06% [at 8.39 µM] (inactive); in experiment [7] it was -10.6% [at 8.39 µM] (inactive); in experiment [8], -15.3% [at 8.39 µM] (inactive). Further, the cAMP activity change in experiment [9] was 1.6% [at 8.39 µM, stronger effect = higher value] (inactive). The activity change, negative = inhibition in experiment [10] was 0.334% [at 8.39 µM] (inactive).

Regarding `O=[N+]([O-])C(Br)Br`, the Potency entry in experiment [1], in [5], in experiment [6], in [7] and in [4] was “inactive” throughout.

Consider `CC(C)=CC1C(C(=O)OC(C#N)c2cccc(Oc3ccccc3)c2)C1(C)C` (centres undefined), for which the Potency entry in experiment [1], in experiment [2], in experiment [3], in experiment [6], in [7] and in experiment [4] was “inactive” each time. Also, the Potency entry in experiment [9] and in [10] was “inactive” throughout.

`N#Cc1c2ccccc2cc2ccccc12`: the Potency entry in [1], in [7], in experiment [4], in experiment [8], in experiment [9] and in [10] was “inactive” each time. Further, the Potency in experiment [5] was 21.6 µM (active).

As for `CC(C)=CCN1CC[C@@]2(C)c3cc(O)ccc3C[C@@H]1[C@@H]2C`, the Potency entry in experiment [1], in experiment [5], in experiment [6], in experiment [4], in experiment [8] and in experiment [9] was “inactive” each time. For the same compound, the Potency result in experiment [10] was “inactive”.

Consider `CC1(C)C(C=C(Cl)Cl)C1C(=O)OC(C#N)c1ccc(F)c(Oc2ccccc2)c1` (centres undefined), for which the Potency result in experiment [1], in [2], in experiment [3], in experiment [4], in experiment [8] and in [10] was “inactive” each time.

As to `COC(=O)/C=C(\C)OP(=O)(OC)OC`, the Potency result in experiment [1], in experiment [5], in [4], in [8] and in [9] was “inactive” in each case.

With `ClSC(Cl)(Cl)Cl`, the Potency result in [1], in [2], in [3], in experiment [6], in experiment [4] and in experiment [8] was “inactive” each time. The Potency result in experiment [9] and in experiment [10] was “inactive” each time.

Take `CCN(CC)CCc1c[nH]c2ccccc12`: the Potency in experiment [1] is 50.9 µM (active). Moreover, the Potency result in [5], in experiment [6], in [4], in [8], in experiment [9] and in [10] was “inactive” in each case.

Take `O=C1C(Cl)=C(Cl)C(=O)C(Cl)=C1Cl`: the Potency in [1] was 4.84 µM (active) and 12.2 µM (active); in [3], 60.9 µM (active) and inactive; in experiment [6], 60.9 µM (active) and 54.5 µM (active); in [4], 60.9 µM (active). Moreover, the Potency entry in experiment [7] and in experiment [8] was “inactive” throughout.

Turning to `CCN(CC)Cc1nccn1-c1ccc([N+](=O)[O-])cc1C(=O)c1ccccc1Cl`, the Potency entry in [1], in experiment [5], in experiment [3], in experiment [4], in [9] and in experiment [10] was “inactive” each time.

As to `C[C@]12CC[C@H]3[C@@H](CCC4=CC(=O)CC[C@@H]43)[C@@H]1CC[C@@H]2OC(=O)CCc1ccco1`, the Potency result in [1], in [3], in experiment [4] and in experiment [9] was “inactive” throughout. In addition, the Potency is 2.66 µM (active) in experiment [5] and 23.7 nM (active) in experiment [7].

Turning to `CC1(C)[C@H](/C=C2\CCSC2=O)[C@@H]1C(=O)OCc1coc(Cc2ccccc2)c1`, the Potency in experiment [1] is 12.2 µM (active). The Potency result in experiment [2], in experiment [3], in experiment [6], in experiment [4], in experiment [8] and in experiment [9] was “inactive” in each case.

Take `CCC[CH2][Sn]([CH2]CCC)([O]C(C)=O)[O]C(C)=O`: the Potency in [1] is 2.19 µM (active); in experiment [2] it was 0.174 µM (active); in experiment [3], 0.978 µM (active); in [6], 0.276 µM (active). Moreover, the Potency result in [8], in [9] and in [10] was “inactive” in each case.

`C=CCOC(=O)c1ccccc1N`: the Potency entry in experiment [1], in experiment [5], in experiment [3], in experiment [7], in experiment [4] and in experiment [8] was “inactive” each time. Besides, the Potency entry in [9] and in [10] was “inactive” each time. In experiment [6], the Potency is 30.8 µM (active).

Take `S=C=Nc1ccccc1`: the Potency entry in [1], in [2], in experiment [3], in experiment [7], in [4] and in experiment [8] was “inactive” throughout.

With `Cc1cc(C2CC2)nc(Nc2ccccc2)n1`, the Potency entry in experiment [1], in experiment [2], in experiment [3], in [4], in experiment [8] and in experiment [10] was “inactive” each time.

With `O=Cc1ccccc1`, the Potency entry in experiment [1], in experiment [2], in experiment [4], in experiment [9] and in [10] was “inactive” throughout.

On to `Cc1ccc2cc3c(ccc4ccccc43)c3c2c1CC3`, for which the Potency result in experiment [1], in experiment [2], in [3], in experiment [6], in experiment [4] and in experiment [8] was “inactive” each time. In addition, the Potency result in [9] and in experiment [10] was “inactive” each time.

For `CN(C)c1ccc(N)cc1`, the Potency in experiment [1] is 13.4 µM (active); in experiment [2], 23.7 µM (active); in [3], 59.6 µM (active); in experiment [6], 11.9 µM (active). The Potency result in experiment [7] and in [8] was “inactive” throughout.

Turning to `Oc1cc(Cl)c(Cl)c(Cl)c1Cl`, the Potency in [1] was 26.7 µM (active); in [2], 13.4 µM (active); in [3], 59.7 µM (active). Also, the Potency entry in [7], in experiment [4], in experiment [8], in [9] and in experiment [10] was “inactive” each time.

As to `CC(Cl)CCl` (centres undefined), the Potency entry in experiment [1], in experiment [2], in [3], in [6], in experiment [4] and in experiment [8] was “inactive” in each case. Also, the Potency entry in [9] and in [10] was “inactive” throughout.

With `CSSC`, the Potency in experiment [1] was 15.5 µM (active). Besides, the Potency result in [2], in [6], in experiment [4], in experiment [9] and in experiment [10] was “inactive” in each case.

Take `O=[N+]([O-])c1ccc(Cl)c(Cl)c1Cl`: the Potency result in [1], in [2], in experiment [3], in experiment [4], in [8] and in experiment [9] was “inactive” each time.

Consider `COP(=S)(NC(C)C)Oc1ccc(C)cc1[N+](=O)[O-]` (centres undefined), for which the Potency entry in experiment [1], in experiment [4], in experiment [8] and in experiment [10] was “inactive” throughout. Further, in experiment [2], the Potency was 30.6 µM (active).

Consider `CC(C)N(C(=O)SC/C(Cl)=C/Cl)C(C)C`, for which the Potency result in experiment [1], in [5], in experiment [3], in experiment [6], in [4] and in experiment [8] was “inactive” throughout. The Potency result in experiment [9] and in experiment [10] was “inactive” each time.

Turning to `ClCBr`, the Potency result in experiment [1], in [2], in experiment [3], in [4], in experiment [8] and in experiment [10] was “inactive” throughout.

For the compound `Brc1cccc(-c2ccccc2)c1`, the Potency result in experiment [1], in experiment [5], in experiment [2], in experiment [4] and in [8] was “inactive” throughout.
